Structures can show the parent of a compound that is named as a salt.
What was measured:
[1] = tested on: Staphylococcus aureus MW2 delta-mecA (mecA-); test: normalized GFP fluorescence (growth of mecA- strain) (fraction of control range); higher = more growth of mecA- strain; conditions: compound concentration: 150 uM; cefoxitin: subinhibitory; fluorescent label: GFP
Procedure, shortened: (§1)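 Single-replicate 1536-well plates carried 150 μM compound (1.5% DMSO), onto which 5 µL/well of a 1:1 mix of pre-induced S. aureus MW2 cells was dispensed: gene-carrying cells tagged with DsRed and deletion cells tagged with GFP, in LB with a subinhibitory antibiotic dose set daily. Incubation ran 20 h at 37 °C, 90% humidity, unshaken, followed by DsRed (540/590) and GFP (485/520) reads. Per-plate scaling of each channel used single-strain control medians, and plates with high untreated ratios and rows with DsRed/GFP >10 were excluded.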

[2] = tested on: Staphylococcus aureus MW2 (mecA+); test: normalized DsRed fluorescence (growth of mecA+ strain) (fraction of control range); higher = more growth of mecA+ strain; conditions: compound concentration: 150 uM; cefoxitin: subinhibitory; fluorescent label: DsRed
Procedure, shortened: as §1

Compound | normalized GFP fluorescence [1] | normalized DsRed fluorescence [2]
N=C(N)N1CCc2ccccc2C1 | 0.353 | 0.808
CCN(CC)CC#CCOC(=O)C(O)(c1ccccc1)C1CCCCC1 (stereo not drawn) | 0.0426 | 0.796
CCC(=O)O[C@]1(C(=O)SCF)[C@H](C)C[C@H]2[C@@H]3C[C@H](F)C4=CC(=O)C=C[C@]4(C)[C@@]3(F)[C@@H](O)C[C@@]21C | 0.777 | 0.959
OC(CCN1CCCC1)(c1ccccc1)C1CCCCC1 (stereo not drawn) | 0.159 | 1.7
CCN1C(=O)NC(c2ccccc2)C1=O (stereo not drawn) | 0.469 | 1.21
CN(CCOc1ccc(CC2SC(=O)NC2=O)cc1)c1ccccn1 (stereo not drawn) | 0.341 | 0.876
C[C@H](N)[C@H](O)c1cccc(O)c1 | 0.482 | 0.581
Cc1cc(CC(=O)O)n(C)c1C(=O)c1ccc(Cl)cc1 | 0.288 | 0.63
C[C@@H]1NC(=O)[C@@H](N)CNC(=O)[C@H](C2CCNC(=N)N2)NC(=O)/C(=C/NC(N)=O)NC(=O)[C@H](CNC(=O)CC(N)CCCN)NC1=O.N=C1NCCC([C@@H]2NC(=O)/C(=C/NC(N)=O)NC(=O)[C@H](CNC(=O)CC(N)CCCN)NC(=O)[C@H](CO)NC(=O)[C@@H](N)CNC2=O)N1 (stereo partly drawn) | 0.494 | 0.758
COc1ccc(-c2cc(=O)c3c(O)cc(O[C@@H]4O[C@H](CO[C@@H]5O[C@@H](C)[C@H](O)[C@@H](O)[C@H]5O)[C@@H](O)[C@H](O)[C@H]4O)cc3o2)cc1O [Diosmin] | 0.55 | 1.27
CS(=O)(=O)OCCCCOS(C)(=O)=O | 0.346 | 0.573
COCCOC(=O)C1=C(C)NC(C)=C(C(=O)OC/C=C/c2ccccc2)C1c1cccc([N+](=O)[O-])c1 (stereo not drawn) [Cilnidipine] | 0.176 | 0.777
Cc1nc(Nc2ncc(C(=O)Nc3c(C)cccc3Cl)s2)cc(N2CCN(CCO)CC2)n1 | 0.0741 | 0.816
CCOc1cc([C@@H](CS(C)(=O)=O)N2C(=O)c3cccc(NC(C)=O)c3C2=O)ccc1OC | 0.254 | 0.579
CC(=O)/N=c1/sc(S(N)(=O)=O)nn1C | 0.574 | 0.53
CC(C)(C)NCC(O)COc1cccc2c1CCC(=O)N2 (stereo not drawn) | 0.243 | 1.11
C=C1[C@H](CO)[C@@H](O)C[C@@H]1n1cnc2c(=O)[nH]c(N)nc21 [Entecavir hydrate] | 0.319 | 0.447

Compound | normalized GFP fluorescence [1] | normalized DsRed fluorescence [2]
Cc1nnc(C(C)C)n1C1C[C@H]2CC[C@@H](C1)N2CC[C@H](NC(=O)C1CCC(F)(F)CC1)c1ccccc1 (stereo in doubt) [Maraviroc] | 0.747 | 0.67
CCCCC(CC)COC(=O)C=Cc1ccc(OC)cc1 (stereo not drawn) | 0.289 | 0.473
CN(C)CCCN1c2ccccc2Sc2ccc(C(F)(F)F)cc21 | -0.00501 | 1.49
NC[C@H]1O[C@H](O[C@H]2[C@H](O[C@@H]3O[C@H](CO)[C@@H](O)[C@H]3O)[C@@H](O)[C@H](N)C[C@@H]2N)[C@H](N)[C@@H](O)[C@@H]1O | 0.457 | 0.685
C[C@]12C=CC(=O)C=C1CC[C@@H]1[C@@H]2[C@@H](O)C[C@@]2(C)[C@H]1CC[C@]2(O)C(=O)COC(=O)CCC(=O)O | 0.461 | 1.04
Clc1ccc(CCC(Cn2ccnc2)Sc2c(Cl)cccc2Cl)cc1 (stereo not drawn) | -0.00294 | 0.01
O=c1n(CCCN2CCN(c3cccc(Cl)c3)CC2)nc2ccccn12 | 0.187 | 1.1
CC(=O)Oc1cc2c(s1)CCN(C(C(=O)C1CC1)c1ccccc1F)C2 (stereo not drawn) [Prasugrel (Effient)] | 0.226 | 0.841
O=C1N=C(O)NC1(c1ccccc1)c1ccccc1 | 0.309 | 1.06
CN(C/C=C/C#CC(C)(C)C)Cc1cccc2ccccc12 [Terbinafine hydrochloride (Lamisil)] | 0.111 | 0.483
Oc1ccc(C2CNCCc3c2cc(O)c(O)c3Cl)cc1 (stereo not drawn) | 0.582 | 0.979
C[C@@H]1C[C@H]2[C@@H]3CCC4=CC(=O)C=C[C@]4(C)[C@@]3(F)[C@@H](O)C[C@]2(C)[C@@]1(O)C(=O)CO | 0.309 | 0.687
CCOc1ccc(NC(C)=O)cc1 | 0.419 | 0.668
CS(=O)(=O)CCNCc1ccc(-c2ccc3ncnc(Nc4ccc(OCc5cccc(F)c5)c(Cl)c4)c3c2)o1 [Lapatinib Ditosylate (Tykerb)] | -0.0239 | 1.52
C[C@@H](c1ncncc1F)[C@](O)(Cn1cncn1)c1ccc(F)cc1F | 0.309 | 0.766
Clc1ccc2c(c1)C(N1CCNCC1)=Nc1ccccc1O2 | 0.114 | 1.74
CCOC(=O)[C@H](CCc1ccccc1)N[C@@H](C)C(=O)N1CCC[C@H]1C(=O)O | 0.325 | 0.611

From the supplement of paper PMC7695840
